“And” between values parts separate entries of the source, which are not always exact repeats. Equal values may be shown once. Records with an inconclusive call do not appear. Some compounds were tested as several samples or in several runs, with calls that do not always agree. Values without a mark were called inactive. The source made the active and inactive calls. Calls follow the shape of the dose curve; as a rule, active = well fitted curve in the direction sought with a large enough effect; inconclusive = small, poorly fitted or top-dose-only effect, or another doubt; inactive = no such curve, though single readings can be large; an effect the other way counts as inactive or inconclusive.
Tests used:
[1] = Viability qHTS for spleen associated tyrosine kinase inhibitor (SYKi) naive MV4-11 cells (AID 1963823); also: nearly all actives have a fitted effect of over 40% in size
Summary of the method: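 CellTiter-Glo luminescence, 10 min room-temperature incubation, gave viability. Cells: naive MV4-11 (500/well), treated 72 hr at 37 C, 5% CO2.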

[2] = Viability qHTS for spleen associated tyrosine kinase inhibitor (SYKi) drug resistant MV4-11 cells (AID 1963824); also: nearly all actives have a fitted effect of over 35% in size
Summary of the method: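 SYK inhibitor-resistant MV4-11 AML cells, 500 per well, added to predispensed compounds and incubated 72 hr at 37 C, 5% CO2. Viability measured by CellTiter-Glo luminescence after 10 min at room temperature.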

[3] = Cellular viability qHTS for adrenocortical cancer (ACC) cell line SW-13 (AID 1963989); settings: SW-13 ACC cells viability, CellTiter-Glo, 48 h; activity (max response): hits give low values; also: nearly all actives have a fitted effect of over 65% in size;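 as to activity (max response): cells grown in serum-free medium with ITS supplement; % is scaled to controls: 0 for no effect and ±100 for the full control effect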
Summary of the method: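 IC50 and maximal-response values come from four-parameter logistic fits of titration data. SW-13 cells in serum-free medium received compounds (up to 46 uM final) for 48 h before CellTiter-Glo luminescence.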

[4] = Cellular viability qHTS for adrenocortical cancer (ACC) cell line NCI-H295R (AID 1963990); also: nearly all actives have a fitted effect of over 60% in size
Summary of the method: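 Adrenocortical carcinoma cells, suspended at 300 000 cells/mL in serum-free DMEM plus ITS, rested overnight before pin transfer of compound. After two days' incubation, ATP-dependent luminescence was recorded and curve-fitted.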
Potency is read from the fitted curve at half-maximal effect.

Compound	Potency [1]	Potency [2]	activity (max response) [3]	Potency [4]	Potency [3]
CCN(CC)CCOC(=O)c1ccc(N)cc1	inactive	inactive	7.42%	inactive	
CCN(CC)CCOC(=O)C1(C2CCCCC2)CCCCC1	inactive	inactive	-12.2%		
NC(=NCCCCCCN=C(N)/N=C(\N)Nc1ccc(Cl)cc1)/N=C(\N)Nc1ccc(Cl)cc1	5.31 µM (active) and 1.84 µM (active)	2.99 µM (active) and 1.64 µM (active)			5.17 µM (active)
COc1c(Nc2ncc(Cl)c(N[C@H]3[C@H](C(N)=O)[C@@H]4C=C[C@@H]3C4)n2)ccc2c1CCC(N1CCOCC1)CC2 (stereo not given in full)	0.13 µM (active)	0.366 µM (active)			15.8 µM (active)
C[N+]1(C)[C@@H]2CC(OC(=O)[C@H](CO)c3ccccc3)C[C@H]1[C@@H]1O[C@@H]12 (stereo not given in full)	inactive	inactive	8.81% and 11.1%		
CCN(CC)C(C)CN1c2ccccc2Sc2ccccc21 (stereo not given)	inactive	inactive	16.5%		
COc1ccccc1C(=O)Nc1cc2c(cc1N1CCCC1)n(C)c(=O)n2C	8.2 µM (active)	9.34 µM (active)	-26.1%		
CC(C)(O)CNc1ncc(-c2ccnc(Nc3ccncc3)n2)c(CC2CC2)n1	1.48 µM (active)	1.18 µM (active)			14.1 µM (active)
CCC1=C[C@@H]2CN(C1)Cc1c([nH]c3ccccc13)[C@@](C(=O)OC)(c1cc3c(cc1OC)N(C)[C@H]1[C@@](O)(C(=O)OC)[C@H](OC(C)=O)[C@]4(CC)C=CCN5CC[C@]31[C@@H]54)C2	8.4 nM (active) and 91 nM (active)	7.5 nM (active) and 64.5 nM (active)	-91.8%	20.6 nM (active) and 2.54 µM (active)	0.143 µM (active)

Reference: PubChem BioAssay (NCATS)
